Laboratory results as given in PubChem BioAssay (EPA / NIEHS).
Results filed as inconclusive are left out. The source made the active and inactive calls. Rule for the calls, unless noted: active = hit-call score of the fitted dose curve at least 0.9, where 1 is the maximum; inactive = score below 0.9.

What was measured:
[1] = ATG_PBREM_CIS: Attagene CIS-FACTORIAL HepG2 Assay for human Phenobarbital-responsive Enhancer Module (PBREM) (AID 2282955); conditions: HepG2 PBREM cis-reporter, Attagene multiplexed transcription; actives raise or lower the signal
Summary of the method: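 HepG2 cells transiently transfected with multiple cis-regulated reporter transcription units; endogenous factor activity at the PBREM element measured as reporter mRNA 24 h after dosing, via RT-PCR and capillary electrophoresis of fluorescent fragments; bidirectional fitting versus DMSO.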

[2] = molecular target: Paired box protein Pax-6 (Homo sapiens) (UniProt P26367); experiment: ATG_Pax6_CIS: Attagene CIS-FACTORIAL HepG2 Assay for human Paired Box 6 (PAX6) (AID 2282956); conditions: HepG2 CIS-FACTORIAL PAX6 reporter transcription, RNA readout; actives raise or lower the signal
Paired box protein Pax-6 (Homo sapiens), sequence (P26367 whole entry, looked up): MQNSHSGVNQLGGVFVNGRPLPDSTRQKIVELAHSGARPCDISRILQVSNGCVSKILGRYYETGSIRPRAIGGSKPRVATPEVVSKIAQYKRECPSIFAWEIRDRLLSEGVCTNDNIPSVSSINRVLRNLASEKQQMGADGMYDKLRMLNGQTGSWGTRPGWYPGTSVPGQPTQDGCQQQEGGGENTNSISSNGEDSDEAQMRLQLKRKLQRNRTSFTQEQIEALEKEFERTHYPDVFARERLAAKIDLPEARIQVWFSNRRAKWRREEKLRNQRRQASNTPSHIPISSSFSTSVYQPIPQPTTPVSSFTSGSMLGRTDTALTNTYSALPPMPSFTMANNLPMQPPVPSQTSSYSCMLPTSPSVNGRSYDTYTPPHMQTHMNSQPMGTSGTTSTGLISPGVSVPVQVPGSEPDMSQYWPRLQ
Summary of the method: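 HepG2 cells transiently transfected with cis-promoter-driven multiplexed reporter units sensing endogenous transcription factor activity; 24 h chemical exposure. Reporter mRNA quantified by RT-PCR, 6-FAM labelling, HpaI digestion and capillary electrophoresis; bidirectional fit versus DMSO baseline.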

[3] = ATG_PXRE_CIS: Attagene CIS-FACTORIAL HepG2 Assay for human Pregnane X Receptor Element (PXRE) (AID 2282957); conditions: HepG2 Attagene CIS-FACTORIAL PXRE reporter, mRNA; actives raise or lower the signal
Summary of the method: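 Cis-element reporter mRNA in human hepatoma HepG2 cells is measured 24 h post-dosing by RT-PCR, primer-extension labeling and capillary electrophoresis; gain or loss of signal is fitted relative to DMSO.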

[4] = ATG_PPRE_CIS: Attagene CIS-FACTORIAL HepG2 Assay for human Peroxisome Proliferator-activated Response Element (PPRE) (AID 2282958); conditions: HepG2 PPRE cis-element reporter, Attagene transcription factor profiling; actives raise or lower the signal
Summary of the method: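 HepG2 cells transiently transfected with multiplexed cis-element reporter units measure endogenous transcription factor activity. After 24 h compound exposure, reporter mRNA is quantified by RT-PCR, 6-FAM labeling, HpaI digestion and capillary electrophoresis; bidirectional fits are made against DMSO baseline.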

[5] = ATG_Sox_CIS: Attagene CIS-FACTORIAL HepG2 Assay for human SRY-box transcription factor (SOX) (AID 2282960); conditions: HepG2 Attagene cis-factorial SOX reporter, mRNA; actives raise or lower the signal
Summary of the method: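 HepG2 cells transiently transfected with cis-element-driven multiple reporter transcription units, dosed 24 h; reporter mRNA measured by RT-PCR, FAM labelling, HpaI digestion and capillary electrophoresis. Bidirectional fit versus DMSO baseline.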

[6] = ATG_SREBP_CIS: Attagene CIS-FACTORIAL HepG2 Assay for human Sterol Regulatory Element Binding (SREBP) (AID 2282962); conditions: HepG2 Attagene cis-factorial SREBP reporter, mRNA; actives raise or lower the signal
Summary of the method: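 HepG2 cells transiently transfected with multiplexed cis-promoter reporter units sensing endogenous transcription factors; reporter mRNA measured 24 h after dosing by RT-PCR, 6-FAM labeling, HpaI digestion and capillary electrophoresis. Bidirectional fit versus DMSO.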

[7] = molecular target: Signal transducer and activator of transcription 3 (Homo sapiens) (UniProt P40763); experiment: ATG_STAT3_CIS: Attagene CIS-FACTORIAL HepG2 Assay for human Signal Transducer and Activator of Transcription 3 (STAT3) (AID 2282963); conditions: HepG2, Attagene cis-factorial STAT3 reporter transcription; actives raise or lower the signal
Signal transducer and activator of transcription 3 (Homo sapiens), sequence (P40763 whole entry, looked up): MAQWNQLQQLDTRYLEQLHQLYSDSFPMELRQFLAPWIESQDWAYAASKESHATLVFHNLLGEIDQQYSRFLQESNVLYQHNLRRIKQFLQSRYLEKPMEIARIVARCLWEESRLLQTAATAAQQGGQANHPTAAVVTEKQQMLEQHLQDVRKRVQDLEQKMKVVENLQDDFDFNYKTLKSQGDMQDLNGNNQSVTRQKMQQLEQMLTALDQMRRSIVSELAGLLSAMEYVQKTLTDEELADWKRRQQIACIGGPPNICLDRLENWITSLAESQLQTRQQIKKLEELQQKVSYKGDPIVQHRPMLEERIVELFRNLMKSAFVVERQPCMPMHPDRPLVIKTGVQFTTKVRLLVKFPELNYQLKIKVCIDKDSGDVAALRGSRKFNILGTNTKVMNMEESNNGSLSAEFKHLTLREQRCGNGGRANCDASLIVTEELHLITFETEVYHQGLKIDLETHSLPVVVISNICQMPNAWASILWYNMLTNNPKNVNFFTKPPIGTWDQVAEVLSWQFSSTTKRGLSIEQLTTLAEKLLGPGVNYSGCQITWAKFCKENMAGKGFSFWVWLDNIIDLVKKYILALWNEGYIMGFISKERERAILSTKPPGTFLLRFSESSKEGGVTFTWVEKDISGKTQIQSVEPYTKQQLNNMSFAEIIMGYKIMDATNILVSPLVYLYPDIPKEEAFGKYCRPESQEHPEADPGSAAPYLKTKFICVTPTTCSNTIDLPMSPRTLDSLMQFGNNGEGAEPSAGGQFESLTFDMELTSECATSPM
Summary of the method: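 HepG2 cells transiently transfected with cis-element-driven multiple reporter transcription units; after 24 h chemical exposure, reporter mRNA measured by RT-PCR, 6-FAM primer-extension labelling, HpaI digestion and capillary electrophoresis. Bidirectional fitting versus DMSO baseline.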

[8] = ATG_TA_CIS: Attagene CIS-FACTORIAL HepG2 Assay for human TA Basal Promoter (AID 2282964); conditions: HepG2 Attagene CIS-factorial TA basal promoter reporter; actives raise or lower the signal
Summary of the method: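 HepG2 cells transiently transfected with multiplexed cis-promoter reporter units, dosed 24 h. Reporter mRNA measured by RT-PCR, 6-FAM labelling, HpaI digestion and capillary electrophoresis; bidirectional fit versus DMSO baseline, serving as background control.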

[9] = ATG_TAL_CIS: Attagene CIS-FACTORIAL HepG2 Assay for human TAL Basal Promoter (AID 2282966); conditions: HepG2 Attagene cis-factorial TAL promoter reporter; actives raise or lower the signal;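 note: background control endpoint measuring basal TAL promoter reporter mRNA not a specific factor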
Summary of the method: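 In this cell-based multiplex, HepG2 liver cells bearing cis-promoter reporter constructs are dosed for 24 hours. Total RNA is reverse-transcribed and amplified, labelled fragments are sized by capillary electrophoresis, and signal changes are fitted bidirectionally versus DMSO.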

[10] = ATG_TGFb_CIS: Attagene CIS-FACTORIAL HepG2 Assay for human Transforming Growth Factor (TGF) (AID 2282967); conditions: HepG2 Attagene CIS TGFb reporter, mRNA transcription; actives raise or lower the signal
Summary of the method: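 HepG2 cells transiently transfected with cis-promoter-driven multiplexed reporter units; 24 h compound exposure. Reporter mRNA measured by RT-PCR, 6-FAM labeling, HpaI digestion and capillary electrophoresis; bidirectional fit versus DMSO baseline.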

[11] = ATG_VDRE_CIS: Attagene CIS-FACTORIAL HepG2 Assay for human Vitamin D Receptor Element (VDRE) (AID 2282968); conditions: HepG2 VDRE cis-reporter transcription, actives raise or lower the signal
Summary of the method: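 HepG2 cells transiently transfected with cis-element reporter units, dosed 24 h; reporter mRNA measured by RT-PCR, 6-FAM labeling, HpaI digestion and capillary electrophoresis. Activity fitted bidirectionally against DMSO baseline.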

[12] = molecular target: Estrogen receptor (Homo sapiens) (UniProt P03372); experiment: ATG_ERa_TRANS: Attagene TRANS-FACTORIAL HepG2 Assay for human Estrogen Receptor alpha (ERa) (AID 2282970; active = hit-call score of the fitted dose curve at least 0.9, where 1 is the maximum); conditions: HepG2 Attagene TRANS ERa GAL4 reporter, mRNA
Estrogen receptor (Homo sapiens), sequence (P03372 whole entry, looked up, the tested form may be a part): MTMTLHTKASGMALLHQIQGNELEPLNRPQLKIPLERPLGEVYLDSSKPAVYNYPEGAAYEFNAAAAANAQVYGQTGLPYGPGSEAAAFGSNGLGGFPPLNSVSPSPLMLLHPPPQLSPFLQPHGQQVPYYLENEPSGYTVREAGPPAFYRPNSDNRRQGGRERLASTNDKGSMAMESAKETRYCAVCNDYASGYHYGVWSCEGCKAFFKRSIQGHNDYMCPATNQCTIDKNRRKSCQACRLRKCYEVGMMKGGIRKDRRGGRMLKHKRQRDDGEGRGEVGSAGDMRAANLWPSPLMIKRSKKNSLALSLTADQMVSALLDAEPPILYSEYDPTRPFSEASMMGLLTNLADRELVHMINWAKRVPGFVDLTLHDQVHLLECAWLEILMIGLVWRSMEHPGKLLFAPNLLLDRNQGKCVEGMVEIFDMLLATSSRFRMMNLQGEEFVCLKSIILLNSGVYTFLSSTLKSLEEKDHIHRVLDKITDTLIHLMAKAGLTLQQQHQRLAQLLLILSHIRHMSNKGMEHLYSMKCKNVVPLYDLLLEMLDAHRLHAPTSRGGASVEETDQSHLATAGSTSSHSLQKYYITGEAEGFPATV
Summary of the method: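 After 24 h of compound treatment, RNA from HepG2 cells bearing transfected GAL4-UAS reporter constructs is converted to cDNA, amplified and fluorescently labelled. Capillary electrophoresis resolves the ERa-linked reporter; DMSO serves as negative control.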

[13] = molecular target: Steroid hormone receptor ERR1 (Homo sapiens) (UniProt P11474); experiment: ATG_ERRa_TRANS: Attagene TRANS-FACTORIAL HepG2 Assay for human Estrogen-Related Receptor alpha (ERRa) (AID 2282971; active = hit-call score of the fitted dose curve at least 0.9, where 1 is the maximum); conditions: HepG2 Attagene TRANS reporter, ERRa transactivation
Steroid hormone receptor ERR1 (Homo sapiens), sequence (P11474 whole entry, looked up, the tested form may be a part): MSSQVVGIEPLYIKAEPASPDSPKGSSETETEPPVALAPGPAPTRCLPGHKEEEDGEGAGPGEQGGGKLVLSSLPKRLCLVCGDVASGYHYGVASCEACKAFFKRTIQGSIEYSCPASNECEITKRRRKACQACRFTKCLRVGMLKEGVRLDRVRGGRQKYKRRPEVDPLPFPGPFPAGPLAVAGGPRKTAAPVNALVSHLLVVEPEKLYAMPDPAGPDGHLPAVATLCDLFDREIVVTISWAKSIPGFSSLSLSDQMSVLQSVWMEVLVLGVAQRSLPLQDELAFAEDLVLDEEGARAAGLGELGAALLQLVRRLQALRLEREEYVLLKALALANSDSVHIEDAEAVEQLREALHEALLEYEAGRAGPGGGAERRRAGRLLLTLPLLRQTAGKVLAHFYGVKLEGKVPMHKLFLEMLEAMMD
Summary of the method: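 Transfected HepG2, 24 h dosing, ERRa-Gal4 chimera driving GAL4-UAS reporter. Readout: reporter mRNA via RT-PCR plus capillary electrophoresis (fluorescence). Positive direction vs DMSO control.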

[14] = molecular target: X-box-binding protein 1 (Homo sapiens) (UniProt P17861); experiment: ATG_Xbp1_CIS: Attagene CIS-FACTORIAL HepG2 Assay for human X-box Binding Protein 1 (XBP1) (AID 2282972); conditions: HepG2 XBP1 cis-element reporter, Attagene multiplex; actives raise or lower the signal
X-box-binding protein 1 (Homo sapiens), sequence (P17861 whole entry, looked up): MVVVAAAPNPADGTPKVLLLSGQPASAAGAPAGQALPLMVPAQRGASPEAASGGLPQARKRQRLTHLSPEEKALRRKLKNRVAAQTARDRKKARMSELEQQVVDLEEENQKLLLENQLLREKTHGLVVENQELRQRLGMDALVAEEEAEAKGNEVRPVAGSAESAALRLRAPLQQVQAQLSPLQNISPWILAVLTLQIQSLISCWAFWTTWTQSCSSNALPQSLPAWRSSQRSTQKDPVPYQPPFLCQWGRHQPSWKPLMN
Summary of the method: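 HepG2 cells transiently transfected with multiple cis-element reporter units report endogenous TF activity; 24 h exposure, then reporter mRNA measured by RT-PCR, 6-FAM labelling, HpaI digestion and capillary electrophoresis. Bidirectional fitting versus DMSO.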

[15] = ATG_M_19_TRANS: Attagene TRANS-FACTORIAL HepG2 Assay for M19 Transcription Factor (Internal Marker) (AID 2282974; active = hit-call score of the fitted dose curve at least 0.9, where 1 is the maximum); conditions: HepG2 Attagene TRANS-FACTORIAL M19 internal marker reporter
Summary of the method: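 HepG2 cells transiently transfected with multiple GAL4-UAS reporter transcription units were exposed to chemicals for 24 h. Reporter mRNA was read by RT-PCR, 6-FAM primer extension, HpaI digestion and capillary electrophoresis; gain of signal fitted relative to DMSO.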

[16] = ATG_GAL4_TRANS: Attagene TRANS-FACTORIAL HepG2 Assay for GAL4 (Internal Marker) (AID 2282976; active = hit-call score of the fitted dose curve at least 0.9, where 1 is the maximum); conditions: HepG2 Attagene TRANS GAL4 internal marker reporter
Summary of the method: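 RT-PCR/capillary electrophoresis readout of reporter mRNA. HepG2, transient MRTU transfection (GAL4-UAS reporters), 24 h compound exposure. Background-control endpoint, positive direction vs DMSO baseline.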

[17] = ATG_RORE_CIS: Attagene CIS-FACTORIAL HepG2 Assay for human RAR-related Orphan Receptor Element (RORE) (AID 2282959); conditions: HepG2 Attagene cis-factorial RORE reporter, mRNA; actives raise or lower the signal
Summary of the method: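 HepG2 cells transiently transfected with multiple cis-element reporter transcription units, exposed to chemical for 24 h. Reporter mRNA quantified by RT-PCR, 6-FAM primer-extension labeling, HpaI digestion and capillary electrophoresis; bidirectional fit versus DMSO baseline.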

[18] = molecular target: Transcription factor Sp1 (Homo sapiens) (UniProt P08047); experiment: ATG_Sp1_CIS: Attagene CIS-FACTORIAL HepG2 Assay for human Specificity Protein 1 (Sp1) (AID 2282961); conditions: HepG2 Sp1 cis-reporter transcription, actives raise or lower the signal
Transcription factor Sp1 (Homo sapiens), sequence (P08047 whole entry, looked up): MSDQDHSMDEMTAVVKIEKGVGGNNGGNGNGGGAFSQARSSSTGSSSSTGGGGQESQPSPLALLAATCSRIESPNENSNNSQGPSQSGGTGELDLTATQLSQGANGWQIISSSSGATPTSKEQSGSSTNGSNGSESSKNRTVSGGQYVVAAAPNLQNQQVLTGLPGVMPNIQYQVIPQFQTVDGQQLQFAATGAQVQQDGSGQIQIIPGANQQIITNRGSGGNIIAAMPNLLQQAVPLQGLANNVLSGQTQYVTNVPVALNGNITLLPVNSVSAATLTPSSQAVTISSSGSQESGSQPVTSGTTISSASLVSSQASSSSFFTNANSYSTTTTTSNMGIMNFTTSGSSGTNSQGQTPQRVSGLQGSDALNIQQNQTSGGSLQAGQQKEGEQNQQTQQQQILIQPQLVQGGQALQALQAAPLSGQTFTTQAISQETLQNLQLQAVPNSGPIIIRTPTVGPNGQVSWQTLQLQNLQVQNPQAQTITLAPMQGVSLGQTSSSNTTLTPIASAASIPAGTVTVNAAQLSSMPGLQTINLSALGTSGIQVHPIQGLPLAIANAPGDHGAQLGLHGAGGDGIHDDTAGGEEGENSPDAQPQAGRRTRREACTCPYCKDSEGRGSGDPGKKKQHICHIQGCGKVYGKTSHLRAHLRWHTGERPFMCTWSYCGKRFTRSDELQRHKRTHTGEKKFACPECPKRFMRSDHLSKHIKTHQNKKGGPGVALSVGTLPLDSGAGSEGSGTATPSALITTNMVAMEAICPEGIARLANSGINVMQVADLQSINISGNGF
Summary of the method: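 HepG2 cells transiently transfected with multiple reporter transcription units driven by cis-regulatory elements; Sp1-responsive reporter mRNA measured 24 h after dosing by RT-PCR and capillary electrophoresis fluorescence, fitted bidirectionally against DMSO baseline.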

[19] = molecular target: Nuclear receptor subfamily 1 group I member 3 (Homo sapiens) (UniProt Q14994); experiment: ATG_CAR_TRANS: Attagene TRANS-FACTORIAL HepG2 Assay for human Constitutive Androstane Receptor (CAR) (AID 2282969; active = hit-call score of the fitted dose curve at least 0.9, where 1 is the maximum;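 note: activators raise reporter mRNA above DMSO so AC50 marks induction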); conditions: HepG2 Attagene TRANS-FACTORIAL CAR reporter
Nuclear receptor subfamily 1 group I member 3 (Homo sapiens), sequence (Q14994 whole entry, looked up, the tested form may be a part): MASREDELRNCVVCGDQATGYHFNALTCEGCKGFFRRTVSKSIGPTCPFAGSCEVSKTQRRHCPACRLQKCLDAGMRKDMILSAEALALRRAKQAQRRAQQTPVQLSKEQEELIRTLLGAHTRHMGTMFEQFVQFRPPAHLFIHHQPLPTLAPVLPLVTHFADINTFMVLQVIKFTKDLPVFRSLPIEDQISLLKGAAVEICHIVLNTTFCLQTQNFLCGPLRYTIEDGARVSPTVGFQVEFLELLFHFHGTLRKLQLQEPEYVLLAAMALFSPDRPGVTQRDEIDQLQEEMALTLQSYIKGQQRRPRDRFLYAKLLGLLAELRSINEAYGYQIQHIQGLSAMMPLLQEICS
Summary of the method: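 HepG2 cells transiently transfected with multiplexed GAL4-UAS reporter units expressing chimeric NR-Gal4 proteins; compound exposure 24 h. Reporter mRNA measured by RT-PCR, 6-FAM labelling, HpaI digestion and capillary electrophoresis; gain-of-signal fitted against DMSO baseline.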

[20] = ATG_TCF_b_cat_CIS: Attagene CIS-FACTORIAL HepG2 Assay for human T-Cell-Factor with beta-catenin (TCF/b-cat) (AID 2282965); conditions: HepG2 TCF/beta-catenin cis-reporter transcription, actives raise or lower the signal
Summary of the method: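 Using capillary electrophoresis as the read-out, labelled reporter cDNA fragments from transiently transfected HepG2 were sized and quantified. Exposure lasted 24 hours; activity in either direction was referenced to DMSO.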

Measured: AC50

CC(C)(CO)COC(=O)C(C)(C)CO
not listed: [17] | [18] | [19] | [20]
inactive: all other assays above

CC1(C)[C@@H]2CC[C@@]1(C)C(=O)C2
not listed: [4] | [16] | [20]
inactive: all other assays above

CC1=CC=C(C(C)C)CC1
active: [3] 3.61 µM
not listed: [4] | [11] | [13] | [16] | [17]
inactive: all other assays above

Clc1cc(Cl)c(Cl)c(Cl)c1Cl
active: [1] 66.2 µM | [3] 27.6 µM | [10] 100 µM | [11] 56.2 µM | [12] 27 µM
not listed: [4] | [6] | [13] | [18]
inactive: all other assays above

CCCCCCCCC(CO)CCCCCC (stereo not given)
active: [1] 166 µM | [7] 133 µM
not listed: [4] | [13] | [15] | [16] | [17] | [19]
inactive: all other assays above

O=C(C=Cc1ccccc1)OCCc1ccccc1
active: [3] 12.8 µM | [8] 53.9 µM | [11] 28 µM | [12] 29.4 µM
not listed: [4] | [13] | [20]
inactive: all other assays above

CCCCCCO
not listed: [4] | [13] | [15] | [16] | [19]
inactive: all other assays above

CCCCCCOc1ccc(N)cc1
active: [3] 26.8 µM
not listed: [4] | [15] | [16] | [18] | [20]
inactive: all other assays above

Nc1ccc(C(=O)OCCCOC(=O)c2ccc(N)cc2)cc1
active: [3] 27.5 µM | [8] 63.7 µM | [11] 48.8 µM
not listed: [4] | [13] | [17] | [19]
inactive: all other assays above

CCC1(C)C(=O)N(Cl)C(=O)N1Cl (stereo not given)
active: [2] 49.8 µM | [3] 58.6 µM | [5] 37.9 µM | [20] 52.2 µM | [11] 32.4 µM | [14] 47.1 µM
not listed: [7] | [13] | [17] | [18]
inactive: all other assays above

Cc1cccc(C(C)(C)C)c1O
active: [1] 16.8 µM | [3] 4.59 µM | [11] 19.9 µM
not listed: [4] | [13] | [15] | [16]
inactive: all other assays above

CCCC(CC)c1ccccc1 (stereo not given)
active: [3] 36.2 µM | [18] 180 µM | [6] 164 µM | [12] 55.3 µM
not listed: [4] | [13] | [16] | [17]
inactive: all other assays above

C[Si](C)(C)N[Si](C)(C)C
not listed: [4] | [7] | [13] | [15] | [16] | [19]
inactive: all other assays above

CCCCC1C(=O)N(c2ccccc2)N(c2ccccc2)C1=O
active: [3] 1.44 µM
not listed: [4] | [6] | [13]
inactive: all other assays above
